Laboratory results published in PubChem BioAssay (NCATS).
Inconclusive results are not listed. A number with no mark means an inactive call. Active and inactive are the calls of the source. Calls follow the shape of the dose curve; as a rule, active = well fitted inhibition curve with a large enough effect; inconclusive = small, poorly fitted or top-dose-only effect; inactive = no such curve, though single readings can be large or run the other way.

Experiment: qHTS Screen of the MIPE 4.0 Collection Against Ewings Sarcoma (TC71) (AID 1259253); also: nearly all actives have a fitted effect of over 40% in size;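 as to viability (% of DMSO): 100% = DMSO-treated cells and 0% = medium-only wells without cells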
Conditions: TC71 Ewing sarcoma viability, CellTiter-Glo, 48 h; series mostly up to 45.8 µM; viability (% of DMSO): at the top concentration
Description: There is a large unmet medical need for treatments for Ewing sarcoma, a pediatric sarcoma. We sought to identify compounds that inhibited Ewing sarcoma cells in vitro with the goal to then test promising drugs in two drug combinations in vitro to look for synergistic drug combinations. Promising combinations would then proceed to additional validation, including in vivo testing.
Using the NCATS developed oncology compound library called the Mechanism of Interrogation Plate (MIPE), four Ewing sarcoma cell lines were evaluated (TC32, TC71, RDES, EW8). Compounds, in a 12-point titration series, were incubated with cells for 48 hours and the read out was cell viability (CellTiter-Glo from Promega). These initial experiments were used to select appropriate concentrations of each single agent for subsequent two-drug matrix combinations such that the concentrations in the matrices would span both activity and non-activity.
Cells, in the log phase of growth, were seeded in 5 uL of RPMI plus 5% FBS, […] L-glutamine, 100 U/ml penicillin and 100 ug/ml streptomycin into 1536-well solid-bottom white tissue culture treated Greiner Bio One Plates (789173-F) using a MultiDrop Combi (Thermofisher Scientific) dispenser and a small sterile cassette. One column was media alone to be used as a :"no cells" control. The plates were then covered with sterilized stainless steel gasketed lids from Kalypsys. After allowing cells to attach for 4 hours, 23 nL of test compound or control (negative control DMSO and positive control 9.2 uM Bortezomib-final) were added from a 1536-well polypropylene compound source plate to each well using a 1536 head pin tool from Kalypsys. Cells were then incubated for 48 hours at 37C, 95% relative humidity and 5% CO2. After 48 hours, plates were removed from the incubator and 3 uL of CellTiter-Glo (Promega) was added using an Aurora Flying Reagent Dispenser Bioraptor. Plates were incubated at room temperature for 10 minutes prior to reading the luminescence on the Viewlux (PerkinElmer). The relative luciferase units are used to calculate the percent activity using the activity of DMSO in the cells and no cells columns for normalization of no inhibition and full inhibition respectively.
Potency is read from the fitted curve at half-maximal effect.

Structure (SMILES) | Potency | viability (% of DMSO)
CCc1nc(N)nc(N)c1-c1ccc(Cl)cc1 | 1.32 µM (active) | 
COC(=O)C1=C(C)NC(C)=C(C(=O)OC(C)C)C1c1cccc2nonc12 (stereo not given) | 26.4 µM (active) | 
O=C(O)CCNC(=O)c1ccc(N=Nc2ccc(O)c(C(=O)O)c2)cc1 | 9.35 µM (active) | 
Nc1nc(OCc2ccccc2)c2[nH]cnc2n1 | 13.2 µM (active) | 
C[C@H](Cn1cnc2c(N)ncnc21)OCP(=O)(O)O |  | 126%
CN(C)CCCC1(c2ccc(F)cc2)OCc2cc(C#N)ccc21 (stereo not given) | 14.8 µM (active) | 
COc1ccc(C2(C#N)CCC(C(=O)O)CC2)cc1OC1CCCC1 (stereo not given) |  | 99.5%
Cc1cc(O)c2c(c1)C(=O)c1cc(O)cc(O)c1C2=O |  | 104%
CN(C)C(=O)[C@H](O)[C@H](Cc1ccccc1)NC(=O)c1cc2cc(Cl)ccc2[nH]1 | 16.6 µM (active) | 
Cc1cc2cc3c(C)cc(=O)oc3c(C)c2o1 | 11.8 µM (active) | 
C[C@@H](c1ncncc1F)[C@](O)(Cn1cncn1)c1ccc(F)cc1F |  | 113%
CC(C)[C@H](N)C(=O)OCCOCn1cnc2c(=O)[nH]c(N)nc21 |  | 118%
NS(=O)(=O)c1cc(C(=O)O)c(NCc2ccco2)cc1Cl |  | 110%
c1ccc2[nH]c(-c3cscn3)nc2c1 |  | 114%
CCC1=C(C)CN(C(=O)NCCc2ccc(S(=O)(=O)NC(=O)NC3CCC(C)CC3)cc2)C1=O (stereo not given) |  | 112%
CC(C)c1ccc2c(c1)c(SC(C)(C)C)c(CC(C)(C)C(=O)O)n2Cc1ccc(Cl)cc1 | 20.9 µM (active) | 
CCOC(=O)C1=C(O)C(=O)N(Cc2ccccc2)C1 |  | 120%
COc1ccccc1N1CCN(CCN(C(=O)C2CCCCC2)c2ccccn2)CC1 |  | 97%
NNc1nncc2ccccc12 |  | 109%
CN(c1nccc(=O)[nH]1)C1CCN(c2nc3ccccc3n2Cc2ccc(F)cc2)CC1 | 18.7 µM (active) | 

Structure (SMILES) | Potency | viability (% of DMSO)
CCC(C)(Oc1ccc(C2(c3ccc(OC(C)(CC)C(=O)O)cc3)CCCCC2)cc1)C(=O)O (stereo not given) |  | 113%
COc1cc(Nc2c(C#N)cnc3cc(OCCCN4CCN(C)CC4)c(OC)cc23)c(Cl)cc1Cl | 18.7 µM (active) | 
Nc1nc(Cl)nc2c1ncn2[C@H]1C[C@H](O)[C@@H](CO)O1 | 0.372 µM (active) | 
COc1c(O)cc2c(c1O)[C@@H]1O[C@H](CO)[C@@H](O)[C@H](O)[C@H]1OC2=O |  | 122%
Cc1ccc(S(=O)(=O)NC(=O)NN2CC3CCCC3C2)cc1 (stereo not given) | 16.6 µM (active) | 
Clc1ccc2c(N3CCN(CCCN4CCN(c5ccnc6cc(Cl)ccc56)CC4)CC3)ccnc2c1 |  | 119% [at 23.2 µM]
CC(=O)Nc1ccc(O)cc1 |  | 108%
CCN(CC)C(=S)SSC(=S)N(CC)CC | 0.0132 µM (active) | 
Cn1c(NCCN(CCO)CCCc2ccc([N+](=O)[O-])cc2)cc(=O)n(C)c1=O | 18.7 µM (active) | 
C[C@H](Cc1ccc(O)c(O)c1)[C@@H](C)Cc1ccc(O)c(O)c1 | 13.2 µM (active) | 
CCCc1cc(=O)[nH]c(=S)[nH]1 |  | 94.5%
COc1cc2c(cc1OC)C1CC(=O)C(CC(C)C)CN1CC2 (stereo not given) |  | 120%
CC1Cc2ccccc2N1NC(=O)c1ccc(Cl)c(S(N)(=O)=O)c1 (stereo not given) | 20.9 µM (active) | 
Cc1cccc(-c2[nH]ncc2-c2ccc3ncccc3n2)n1 |  | 117%
CCOC(=O)C1=C[C@@H](OC(CC)CC)[C@H](NC(C)=O)[C@@H](N)C1 |  | 128%
CN(C)c1ccc(O)c2c1C[C@H]1C[C@H]3[C@H](N(C)C)C(=O)C(C(N)=O)=C(O)[C@@]3(O)C(=O)C1=C2O | 4.69 µM (active) | 
CC[C@]1(O)C[C@H]2CN(CCc3c([nH]c4ccccc34)[C@@](C(=O)OC)(c3cc4c(cc3OC)N(C=O)[C@H]3[C@@](O)(C(=O)OC)[C@H](OC(C)=O)[C@]5(CC)C=CCN6CC[C@]43[C@@H]65)C2)C1 | 0.0033 µM (active) | 
CCCS(=O)c1ccc2nc(NC(=O)OC)[nH]c2c1 (stereo not given) | 23.5 µM (active) | 
CCOC(=O)C(C)Oc1cccc2c(=O)n(CC(=O)Nc3ccc4c(c3)OCCO4)ccc12 (stereo not given) |  | 101%
O=c1c(O)c(-c2ccc(O)cc2O)oc2cc(O)cc(O)c12 |  | 127%
